Screens deposited in PubChem by National Center for Advancing Translational Sciences (NCATS).
Compounds with a hit are over-represented: about 11% of the library has one in this group of screens.
3T3 cytotox – kills NIH 3T3 cells; NIH 3T3 viability, CellTiter-Glo ATP luminescence, 48-72 h; Potency, µM (top dose mostly 96.7 µM), for inactives: at the highest dose activity change, negative = cytotoxicity, usual class: inhibitors; 94,000 compounds, 4.3% hits; AID 1345082; also: nearly all actives have a fitted effect of over 55% in size
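Mouse fibroblast NIH 3T3 cells, 400 per well, received compound via pintool and were incubated for 48 or 72 hr prior to CellTiter-Glo ATP luminescence measurement.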
NPR1 antag – blocks ANP-stimulated signaling of human Npr1 receptor. 76,000 compounds, 1.6% hits. P16066. Potency, µM (top dose mostly 46.3 µM), inactives show top-dose activity change, negative = inhibition, actives largely listed as inhibitors. HEK293 hNpr1 GloSensor cGMP, ANP-stimulated luminescence; calls by dose curve; also: nearly all actives have a fitted effect of over 60% in size
Target sequence (P16066 whole entry, looked up): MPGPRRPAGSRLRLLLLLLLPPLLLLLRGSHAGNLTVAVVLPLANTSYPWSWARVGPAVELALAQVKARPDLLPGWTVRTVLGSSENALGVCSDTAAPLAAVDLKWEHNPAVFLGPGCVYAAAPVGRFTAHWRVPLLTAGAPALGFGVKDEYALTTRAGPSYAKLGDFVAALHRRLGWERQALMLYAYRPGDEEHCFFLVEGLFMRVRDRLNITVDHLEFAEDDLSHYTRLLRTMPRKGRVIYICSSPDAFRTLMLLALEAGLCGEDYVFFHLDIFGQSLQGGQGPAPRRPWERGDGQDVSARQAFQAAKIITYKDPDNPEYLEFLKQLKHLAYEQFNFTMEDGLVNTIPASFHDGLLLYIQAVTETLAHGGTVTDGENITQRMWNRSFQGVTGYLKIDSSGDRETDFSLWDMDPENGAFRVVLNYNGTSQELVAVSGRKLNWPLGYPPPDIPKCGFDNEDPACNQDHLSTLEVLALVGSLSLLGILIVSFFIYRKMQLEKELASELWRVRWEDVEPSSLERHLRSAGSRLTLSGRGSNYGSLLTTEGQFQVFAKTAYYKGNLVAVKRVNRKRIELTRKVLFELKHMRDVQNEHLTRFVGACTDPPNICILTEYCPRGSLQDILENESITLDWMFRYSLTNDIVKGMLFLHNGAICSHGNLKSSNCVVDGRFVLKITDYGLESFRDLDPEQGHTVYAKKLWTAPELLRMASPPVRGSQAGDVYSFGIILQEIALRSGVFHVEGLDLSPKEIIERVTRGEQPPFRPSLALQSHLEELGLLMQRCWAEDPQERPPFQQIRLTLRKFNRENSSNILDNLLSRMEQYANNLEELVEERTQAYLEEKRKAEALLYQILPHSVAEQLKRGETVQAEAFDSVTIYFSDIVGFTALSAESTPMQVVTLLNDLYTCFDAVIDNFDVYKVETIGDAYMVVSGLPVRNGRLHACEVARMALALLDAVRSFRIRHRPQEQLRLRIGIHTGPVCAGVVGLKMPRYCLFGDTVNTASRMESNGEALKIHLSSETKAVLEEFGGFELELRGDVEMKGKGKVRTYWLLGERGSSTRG
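HEK293 cells stably expressing human Npr1 and cGMP GloSensor pGS-40F, loaded 2 h with 2% GloSensor reagent, given compound 30 min at room temperature. Luminescence read before and 20 min after 0.1 nM hNppA.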
HEK cytotox – HEK 293 cell cytotoxicity. HEK 293 viability, ATP luminescence (CellTiter-Glo), 48-72 h. Potency, µM (highest dose often 115 µM), for inactives: top-dose activity change, negative = cytotoxicity, most hits filed as inhibitors. 94,000 compounds, 6.6% hits. AID 1345083; also: nearly all actives have a fitted effect of over 60% in size
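qHTS cytotoxicity; HEK 293, 250 cells/well; compound pinned; 48 or 72 hr, 37 degree Celsius, 5% CO2, 95% humidity; CellTiter-Glo, 10 min RT; luminescence (ATP).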
Luciferase inh – inhibitors of firefly (Photinus pyralis) luciferase; P08659; purified P. pyralis luciferase, luminescence, biochemical; Potency, µM (doses to about 115 µM), hits mostly inhibitors; 76,000 compounds, 2.5% hits; also: nearly all actives have a fitted effect of over 65% in size
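Biochemical qHTS: compound (6-point titration) added to 10uM D-luciferin plus 10uM ATP in Tris acetate pH 7.5 buffer with Mg, Tween-20 and BSA, then purified enzyme at 10nM; light output imaged.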
Active calls of the source: *; i = inactive; u = inconclusive; x = no result shown; ! = not active in a repeat; [ ] = dose if it differs, or a comment. Unless noted, calls follow the shape of the dose curve; as a rule, active = well fitted curve in the direction sought with a large enough effect; inconclusive = small, poorly fitted or top-dose-only effect, or another doubt; inactive = no such curve, though single readings can be large; an effect the other way counts as inactive or inconclusive. % is scaled to controls: 0 for no effect and ±100 for the full control effect; potency is read from the fitted curve at half-maximal effect.

SMILES | 3T3 cytotox | NPR1 antag | HEK cytotox | Luciferase inh
COc1cccc(-c2ccc(CN3CCCC(NC(=O)C(C)C)C3)cc2)c1 (stereo not drawn) | u | x | 39.8µM* | x
Cc1nn(-c2ccccc2)c2c1C(C1CC1)N(C1CCN(C(=O)c3ccccc3Cl)C1)C2=O (stereo not drawn) | 22.4µM* | x | 35.5µM* | x
COC(=O)[C@@H]1Cc2nc[nH]c2CN1Cc1ccc(OC)c2ccccc12 | u | -4.1%[70.6 µM] | u | i
O=C(Cc1ccccc1Cl)N1CCN(C(=O)c2nnn3c2COC(c2ccc(F)cc2)C3)CC1 (stereo not drawn) | -23.1% | -2.5% | -7.2% | i
O=C1NCCCCCCN(Cc2ccncc2)[C@@H]2CN(C(=O)CCc3ccccc3)CC[C@@H]12 | -22.0% | -0.3% | -14.5% | i
CN(c1ccccc1)c1cc(=O)c2ccnc(Nc3cccnc3)c2o1 | 10µM* | u | u | i
CC(C)C(=O)N1CCC(CCOc2ccccc2F)C1 (stereo not drawn) | u | -19.9% | u | i
COc1cccc(-n2cc(CN(C)Cc3cn(-c4ccccc4)nn3)cn2)c1 | u | -1.5% | 31.6µM* | i
Cc1noc(C)c1-c1cc2c(c(-c3cnn(C)c3)c1)C(=O)N(C)C2 | u | 0.7%[70.6 µM] | -41.6%[172 µM] | i
COc1ccnc(N2CC[C@H](c3nnc(-c4ccc(C)cc4)o3)C2)n1 | u | -3.0%[70.6 µM] | 100µM* | u
OC(c1cccc(C(F)(F)F)c1)c1nc(Nc2cccc(Cl)c2)n[nH]1 (stereo not drawn) | 50.1µM* | u | 63.1µM* | i
O=C(Nc1ccccc1)N1CCCC(C(=O)N2CCC(c3nc4ncccc4[nH]3)CC2)C1 (stereo not drawn) | i | x | i | x
CS(=O)(=O)c1ccc(-c2cnc([C@@H]3COCCN3Cc3cnc4ccccc4c3)[nH]2)cc1 | -16.0% | 4.7% | -22.6% | i
Cn1cccc1C(=O)N1CCCN(Cc2ccncc2)C(c2ccccc2)CC(=O)NCC1 (stereo not drawn) | -20.1% | -3.8% | 0.5% | i
CC(=O)N1CCN(C(=O)c2ccc3nnc(-c4cccc(C(F)(F)F)c4)n3c2)CC1 | -10.2%[138 µM] | x | -0.6%[172 µM] | x
Cc1cn2nc(C(=O)NCc3cccc(Cl)c3)cc2c(N(C)Cc2ccccc2)n1 | u | -6.7% | u | i
O=C(Nc1cccc(C(F)(F)F)c1)N1C[C@@H](F)[C@@H](OCc2nc3ccccc3[nH]2)C1 | 100µM* | -10.4%[70.6 µM] | 100µM* | i
CCOc1ccccc1C(=O)N1CCN(C(=O)c2nnn3c2COC(c2ccc(Cl)cc2)C3)CC1 (stereo not drawn) | u | u | 31.6µM* | i
Cc1c(Cl)c(C(=O)N2CCCC(C)(Cc3ccc4c(c3)OCO4)C2)nn1C (stereo not drawn) | u | -23.1% | u | 31.6µM*
COc1ccc(C(=O)N2C[C@@H](F)[C@@H](OCc3nc4ccccc4o3)C2)cc1 | -29.9%[174 µM] | 0.5%[70.6 µM] | 100µM* | i
O=C(Nc1cccc(C(F)(F)F)c1)N1CCCC(Cn2cnc3cccnc32)C1 (stereo not drawn) | -18.7% | -3.3% | u | i
O=C(NCCNC(=O)c1cccc(-c2ccsc2)c1)c1ccc(Cl)cc1 | 2.9% | x | -24.7% | x
O=C(Nc1ccc(F)cc1)c1cc(-c2ccc[nH]2)n[nH]1 | -27.7% | -3.4% | -22.7% | 5.01µM*
Cc1ccc(-c2cccc(CN)c2)cc1Cl | 28.2µM* | x | u | x
CCc1cccc(NC(=O)c2ccc3c(c2)N(C)C2CCCCCN2C3=O)c1 (stereo not drawn) | u | -0.4% | 35.5µM* | u
SMILES | 3T3 cytotox | NPR1 antag | HEK cytotox | Luciferase inh
O=C(c1ccc2c(c1)OCO2)N1CCCC(n2cc(-c3nc(-c4ccccc4)no3)nn2)C1 (stereo not drawn) | u | 11.2µM* | u | u
CN(C)c1cccc(C(=O)Nc2cccc(-c3nnc4n3CCCC4)c2)c1 | -27.1% | -3.8% | u | u
COc1ccc(-c2cc(N3CCCC(NC(=O)c4cc(C)ccc4C)C3)n[nH]2)cc1 (stereo not drawn) | 31.6µM* | -19.0% | u | i
O=C(c1nc(-c2ccc(Cl)cc2)c2ccccn12)N1CCOCC1 | u | 5.2%[70.6 µM] | 112µM* | i
Cc1ccc(NC(=O)c2ccc3c(c2)N(C)C2CCCCN2C3=O)cc1 (stereo not drawn) | -26.0% | -0.1% | u | 39.8µM*
CC(C)c1noc(-c2cccn3c(CNC(=O)c4cc(F)ccc4Cl)nnc23)n1 | i | -1.6% | -23.2% | i
COc1ccccc1Nc1ncc2c(n1)CN([S+](=O)([O-])c1ccccc1)CCN2 | u | -11.2%[70.6 µM] | 100µM* | i
O=C(N[C@@H]1CN(C(=O)c2ccc3ccccc3n2)C[C@H]1CO)c1ccccc1 | -24.1% | x | -9.3% | x
O=C(Nc1ccc([C@@H](O)[C@H]2COCC(=O)N2Cc2ccc(C(F)(F)F)cc2)cc1)C1CCCCC1 | u | 6.4% | u | i
OCC1CN(Cc2cscn2)CCC12CCN(Cc1ccccc1)CC2 (stereo not drawn) | -15.0% | -0.3% | -29.2% | i
O=C(NCCc1ccc(Cl)cc1)C1CCc2nnc(-c3ccc(Cl)nc3)n21 (stereo not drawn) | -10.9% | x | -1.3% | x
COc1ccc(-c2cc(-c3ccncc3)cn3cncc23)cc1 | 35.5µM* | 3.6%[70.6 µM] | u | i
Cc1nn(-c2ccccc2)c2c1C(C1CC1)N(C1CN(C(=O)c3ccccc3Cl)C1)C2=O (stereo not drawn) | 12.6µM* | x | u | x
O=C([C@H]1CCCN1C(=O)Nc1ccccc1)N1CCC(N2CCOC2=O)CC1 | i | x | -2.9% | x
COc1ccccc1-c1ccc(CN2CCCCC2C(=O)NC2CCCCC2)cc1 (stereo not drawn) | 44.7µM*! | x | 22.4µM*! | x
O=C(Cc1c[nH]c2ncc(-c3ccoc3)cc12)N1CCOCC1 | u | -11.9%[70.6 µM] | u | i
O=C(C1CCCN1Cc1ccc(-c2cncnc2)cc1)N1CCCC1 (stereo not drawn) | -0.3% | x | i | x
Cc1ccc(C(=O)CCc2nc(C3CC(=O)N(C4CCCCC4)C3)no2)cc1 (stereo not drawn) | u | -18.0% | 39.8µM* | i
Cc1ccc(-c2cccc(CN3CCCC3C(=O)NCc3ccccc3)c2)cc1Cl (stereo not drawn) | 44.7µM* | x | 50.1µM* | x
CC(C)(C)c1nc(C(=O)N2CCCC2)n2ccncc12 | -11.9%[138 µM] | x | -9.7%[172 µM] | x
O=[S+]([O-])(NC1CCN(Cc2ccc(-c3ccsc3)cc2)C1)c1cccc(C(F)(F)F)c1 (stereo not drawn) | 15.8µM* | x | 28.2µM* | x
O=C(NCC1CC1)c1cn(C2CN(C(=O)Nc3ccc4c(c3)OCCO4)C2)nn1 | -5.9% | 1.7% | -19.2% | i
CC(C)C(=O)N1Cc2ccccc2CC2(CCCCN2CC2CCNC2)C1 (stereo not drawn) | u | x | -21.0% | x
COc1ccc(C(=O)N2CCC3(CC2)NCCc2c3[nH]c3ccccc23)cc1 | -34.4% | -3.3% | 79.4µM* | i
Cc1cc(C)c(CNC(=O)c2nc(-c3cccc(O)c3)cc3c2ccn3C(C)C)c(=O)[nH]1 | u | -15.2%[70.6 µM] | u | i
